Assay results from PubChem BioAssay (NCATS).
Records with an inconclusive call do not appear. Activity calls are given as the source filed them. Calls come from the whole dose curve; as a rule, active = well fitted curve in the direction sought with a large enough effect; inconclusive = small, poorly fitted or top-dose-only effect, or another doubt; inactive = no such curve, though single readings can be large; an effect the other way counts as inactive or inconclusive.

How the values were obtained:
[1] = qHTS of pediatric cancer cell lines to identify multiple opportunities for drug repurposing: Primary screen for NB1643 cells (AID 1347099); note: nearly all actives have a fitted effect of over 50% in size; note: potency is the fitted concentration of half-maximal effect
Outline: (§1)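 Plated cells (500-1,000 per well, growth media) were allowed to settle for 5 hours, treated with compound dilutions for 48 hours, then lysed with CellTiter-Glo for 15 min at room temperature before luminescence reading.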

[2] = qHTS of pediatric cancer cell lines to identify multiple opportunities for drug repurposing: Primary screen for OHS-50 cells (AID 1347103); note: nearly all actives have a fitted effect of over 40% in size; note: potency is the fitted concentration of half-maximal effect
Outline: (§2)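 Cells (500-1,000/well) rested 5 h, then received compounds for 48 h; metabolically active cells were measured by CellTiter-Glo luminescence. Final concentrations spanned up to 46 µM (MIPE, 11-point) or 0.59 nM-46 µM (NPC, 8-point) in primary screens, 11-point in follow-ups.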

[3] = qHTS of pediatric cancer cell lines to identify multiple opportunities for drug repurposing: Primary screen for control Hh wild type fibroblast cells (AID 1347106);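 note: series mostly up to about 46 µM; a drop in luminescence marks cytotoxicity and a rise apparent proliferation; nearly all actives have a fitted effect of over 55% in size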
Outline: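 Cells (500-1,000/well) in growth media were settled 5 h at 37 degrees C, then given compounds for 48 h. Viability was read as CellTiter-Glo luminescence. Primary runs used MIPE at 11 points (0.78 nM-46 µM) and NPC at 8 points (0.59 nM-46 µM); follow-ups used 11 points.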

[4] = qHTS of pediatric cancer cell lines to identify multiple opportunities for drug repurposing: Primary screen for RD cells (AID 1347104); note: nearly all actives have a fitted effect of over 55% in size; note: potency is the fitted concentration of half-maximal effect
Outline: as §1

[5] = qHTS of pediatric cancer cell lines to identify multiple opportunities for drug repurposing: Primary screen for MG 63 (6-TG R) cells (AID 1347105); note: nearly all actives have a fitted effect of over 50% in size; note: potency is the fitted concentration of half-maximal effect
Outline: as §1

[6] = qHTS of pediatric cancer cell lines to identify multiple opportunities for drug repurposing: Primary screen for LAN-5 cells (AID 1347100); note: potency is the fitted concentration of half-maximal effect
Outline: (§3)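 Viability after 48 h compound treatment at 37C, 500-1,000 cells/well, read as ATP luminescence with CellTiter-Glo. Primary screens used 11-point (MIPE, 0.78 nM-46 µM) or 8-point (NPC, 0.59 nM-46 µM) final concentrations; follow-up screens used 11-point dilutions.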

[7] = qHTS of pediatric cancer cell lines to identify multiple opportunities for drug repurposing: Primary screen for BT-12 cells (AID 1347101); note: nearly all actives have a fitted effect of over 25% in size; note: potency is the fitted concentration of half-maximal effect
Outline: as §2

[8] = qHTS of pediatric cancer cell lines to identify multiple opportunities for drug repurposing: Primary screen for Rh18 cells (AID 1347102); note: nearly all actives have a fitted effect of over 65% in size; note: potency is the fitted concentration of half-maximal effect
Outline: as §3

[9] = qHTS of pediatric cancer cell lines to identify multiple opportunities for drug repurposing: Primary screen for Rh30 cells (AID 1347107); note: series mostly up to about 46 µM; nearly all actives have a fitted effect of over 75% in size
Outline: as §3

[10] = qHTS of pediatric cancer cell lines to identify multiple opportunities for drug repurposing: Primary screen for Rh41 cells (AID 1347108); note: nearly all actives have a fitted effect of over 70% in size; note: potency is the fitted concentration of half-maximal effect
Outline: as §1

Measured: Potency

Cn1cnc(-c2cc3nccc(Oc4ccc(NC(=S)NC(=O)Cc5ccccc5)cc4F)c3s2)c1
inactive: [3]
active: [1] 16.6 µM | [2] 34.3 µM

CCCCc1ccc(NS(=O)(=O)c2ccc(C)c(C(=O)N3CCN(c4cccc(C)c4C)CC3)c2)cc1
inactive: [3]
active: [1] 23.5 µM | [4] 33.2 µM

CCOC(=O)N1c2ccc(C(F)(F)F)cc2[C@@H](N(Cc2cc(C(F)(F)F)cc(C(F)(F)F)c2)C(=O)OC)C[C@H]1CC
active: [2] 15.3 µM
inactive: [1] | [4] | [5] | [3]

CN(CC=CC#CC(C)(C)C)Cc1cccc2ccccc12
not listed: [1]
inactive: all other assays above

CCCC1OC2C[C@@H]3[C@H]4CCC5=CC(=O)C=C[C@]5(C)[C@H]4C(O)C[C@]3(C)[C@]2(C(=O)CO)O1 (stereo partly drawn)
inactive: [2] | [4] | [5] | [3]
active: [1] 20.9 µM

O=c1cc(-c2ccc(O)c(O)c2)oc2cc(O)cc(O)c12
inactive: [6] | [7] | [8] | [4] | [3] | [9]

Nc1ncnc2c1c(-c1cccc(OCc3ccccc3)c1)cn2C1CC(CN2CCC2)C1 (stereo not drawn)
inactive: [7] | [8]
active: [6] 4.69 µM | [4] 7.43 µM | [10] 2.96 µM

CC[C@H](NC(=O)[C@H](C)NC)C(=O)N1C[C@@H](O)C[C@H]1Cc1c(-c2[nH]c3cc(F)ccc3c2C[C@H]2C[C@H](O)CN2C(=O)[C@H](CC)NC(=O)[C@H](C)NC)[nH]c2cc(F)ccc12
active: [6] 0.372 µM | [7] 0.273 µM | [2] 0.432 µM
inactive: [8] | [9] | [10]

FC(F)(F)c1ccc(C=Cc2nc(COc3ccc(CCCCn4ccnn4)cc3)co2)cc1
active: [6] 0.0059 µM | [7] 0.0061 µM | [2] 0.0077 µM | [4] 0.0118 µM | [10] 0.469 µM
inactive: [3]

Cc1cccc(Nc2nc(N[C@@H]3CCCC[C@H]3N)ncc2C(N)=O)c1
active: [6] 18.7 µM | [7] 30.6 µM | [8] 20.9 µM | [2] 7.69 µM | [5] 14.8 µM | [10] 11.8 µM
inactive: [3]

CC[C@]1(O)C[C@H]2CN(CCC3=c4ccccc4=N[C]3[C@@](C(=O)OC)(c3cc4c(cc3OC)N(C)[C@H]3[C@@](O)(C(N)=O)[C@H](O)[C@]5(CC)C=CCN6CC[C@]43[C@@H]65)C2)C1
inactive: [9]
active: [6] 0.0166 µM | [7] 0.122 µM | [2] 0.0685 µM | [4] 0.0332 µM

Cc1ccc(S(=O)(=O)Nc2nc3ccccc3nc2Nc2ccc3nsnc3c2)cc1
active: [6] 0.0323 µM | [7] 0.0668 µM | [2] 0.0421 µM | [4] 0.0512 µM
inactive: [3]

O=C(O)C1=CO[C@@H](O[C@@H]2O[C@H](CO)[C@H](O)[C@H](O)[C@H]2O)[C@@H]2C(CO)=CC[C@H]12
not listed: [1] | [5]
inactive: all other assays above

CCCCCCCCCCCCCCCC(=O)O[C@H]1[C@@H](O)[C@@H](O)[C@@H]([C@H](NC(=O)[C@@H]2C[C@@H](CCC)CN2C)[C@H](C)Cl)O[C@@H]1SC
not listed: [1] | [4] | [10]
inactive: all other assays above

NCC1CCC(C(=O)O)CC1 (stereo not drawn)
not listed: [1] | [4]
inactive: all other assays above

O=C(O)C1=CC(O)C(O)[C@H](O)C1 (stereo partly drawn)
not listed: [1] | [5]
inactive: all other assays above

C[C@@H]1[C@H](C)CC[C@]2(C(=O)O)CC[C@]3(C)C(=CC[C@@H]4[C@@]5(C)CC[C@H](O)C(C)(C)[C@H]5CC[C@]43C)[C@@H]12
active: [6] 0.303 µM
not listed: [1] | [2] | [10]
inactive: all other assays above

C[C@@]1(c2cc(-c3cncnc3)c(F)cc2F)CCSC(N)=N1
active: [6] 3.72 µM | [7] 3.85 µM | [4] 2.09 µM
not listed: [1] | [2]
inactive: all other assays above

NC(=O)c1ccc(N(C(N)=O)c2c(F)cccc2F)nc1-c1ccc(F)cc1F
inactive: [6] | [7] | [8] | [5] | [3] | [9]

CC(C)CNc1ccnc(NCc2csc(-c3ccccc3)n2)n1
active: [6] 14.8 µM | [7] 6.85 µM | [8] 23.5 µM
inactive: [3] | [9]

COc1cc2nccc(Oc3ccc(NC(=O)Nc4ccc(F)cc4F)c(F)c3)c2cc1OC
active: [6] 0.833 µM | [2] 1.53 µM | [5] 9.35 µM
inactive: [7] | [3]

CC1(COc2ccc3c(c2)ncn3-c2ccc3cccc(N4CCC(N)CC4)c3n2)COC1
inactive: [9]
active: [6] 0.001 µM | [7] 6.11 µM | [8] 10.5 µM | [2] 13.7 µM | [4] 0.59 µM
